# Bioassay records from PubChem BioAssay.
# JMJD2A Tudor: blocks the human JMJD2A Tudor domain | hit rate 4.4% among 390,000 | AlphaScreen JMJD2A-Tudor / H3K4me3 peptide binding | Potency, µM (top dose mostly 114 µM), inactives show at the highest dose activity change, negative = inhibition, most hits filed as inhibitors | AID 504339; further: on the % scale 0 is the no-effect control and ±100 the full control effect; nearly all actives have a fitted effect of over 50% in size
# Sfp PPTase inh: Sfp phosphopantetheinyl transferase inhibition; Biochemical Sfp PPTase activity, qHTS; Potency, µM, without a hit: largest response in the series, negative = inhibition, hits mostly inhibitors; hit rate 3.5% among 310,000;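 further: the enzyme is Sfp with the accession as filed and its product quenches rhodamine fluorescence; 0% = enzyme reaction without inhibitor and -100% = no enzyme wells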
#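 Fluorescence-quenching assay: 15 nM Sfp-PPTase preincubated 15 min at room temperature with compound, then 5 uM rhodamine-CoA and 12.5 uM BHQ-2-labelled YbbR peptide added. Fluorescence (ex 525/em 598 nm) read at start and after 30 min; difference gives rate.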
# G9a block: G9a (human) methyltransferase inhibition; Q96KQ7; G9a H3K9 monomethylation, AlphaScreen, 2 h; Potency, µM (series often up to 102 µM), for inactives: top-dose activity, negative = inhibition, actives largely listed as inhibitors; hit rate 8.8% among 350,000; AID 504332; further: on the % scale 0 is the no-effect control and ±100 the full control effect; nearly all actives have a fitted effect of over 75% in size
# Target sequence (Q96KQ7 913-1193 limits assumed): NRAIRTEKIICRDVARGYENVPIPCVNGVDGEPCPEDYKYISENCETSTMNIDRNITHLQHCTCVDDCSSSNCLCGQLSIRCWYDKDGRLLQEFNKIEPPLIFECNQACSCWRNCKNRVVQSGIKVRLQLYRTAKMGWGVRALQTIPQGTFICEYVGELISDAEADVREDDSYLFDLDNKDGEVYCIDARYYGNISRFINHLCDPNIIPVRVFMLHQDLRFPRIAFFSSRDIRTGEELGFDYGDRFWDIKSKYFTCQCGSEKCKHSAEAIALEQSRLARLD
#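 AlphaScreen detection with an anti-monomethyl H3K9 antibody quantified product after a 2 h room-temperature reaction containing 500 nM biotinylated H3K9 peptide, 20 µM SAM and 20 nM enzyme, which had been preincubated 15 min with compound.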
# BAZ2B block: BAZ2B (human) inhibition | AlphaScreen BAZ2B-H3K14Ac peptide displacement | hit rate 4.4% among 360,000 | Potency, µM (doses to about 114 µM), for the others: top-dose activity change, negative = inhibition, most hits filed as inhibitors; further: on the % scale 0 is the no-effect control and ±100 the full control effect; nearly all actives have a fitted effect of over 60% in size
#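 Complex of BAZ2B and biotin-H3K14Ac (50 nM apiece) forms over 30 min at RT, then faces library compounds up to 110 uM for another 30 min; AlphaScreen beads added, 20 min dark incubation, luminescence read.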
# HP1b chromo inh: inhibitors of HP1-beta chromodomain binding to methylated histone tails. AlphaScreen HP1-beta / biotin-H3K9me3 peptide binding. Potency, µM (doses to about 114 µM), inactives show at the highest dose activity change, negative = inhibition, actives largely listed as inhibitors. hit rate 0.56% among 390,000. AID 540317; further: nearly all actives have a fitted effect of over 70% in size
# Target sequence (P83916 whole entry, looked up): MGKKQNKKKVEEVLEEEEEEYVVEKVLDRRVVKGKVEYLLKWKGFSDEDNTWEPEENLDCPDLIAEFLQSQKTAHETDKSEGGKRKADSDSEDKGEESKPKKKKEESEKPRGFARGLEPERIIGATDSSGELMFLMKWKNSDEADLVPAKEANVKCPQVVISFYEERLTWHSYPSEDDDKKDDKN
#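 AlphaScreen: HP1-beta (50 nM) preformed 30 min with biotin-H3(1-18)K9me3 peptide (50 nM) in PBS pH 7.4, 0.01% Tween-20. Compound added for 30 min at RT, then streptavidin donor/nickel chelate acceptor beads (10 ug/mL) for 30 min.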
# Numbers without * were called inactive; ? = inconclusive; nt = not tested or not shown; [ ] = remark or other dose. Hits are enriched below; roughly 12% of the tested compounds scored in any of these assays. The call rests on the fitted dose curve; in most records, active means well fitted curve in the direction sought with a large enough effect; inconclusive means small, poorly fitted or top-dose-only effect, or another doubt; inactive means no such curve, though single readings can be large; an effect the other way counts as inactive or inconclusive. Potency means the concentration at half of the fitted maximal effect.
SMILES,JMJD2A Tudor,Sfp PPTase inh,G9a block,BAZ2B block,HP1b chromo inh
O=C(O)c1cnc(-c2ccccc2)nc1Sc1ccc(Cl)cc1,-28%,16%,25%[12.7 µM],-5%,8%
CN(CCO)C(=O)C1CCN(c2ncc(C(F)(F)F)cc2Cl)CC1,-16%,10%,40%[12.7 µM],-6%,-25%
O=C(Nc1cccc(C(=O)OCc2cc(=O)n3nc(C4CC4)sc3n2)c1)c1ccccc1,-14%,nt,-8%[59 µM],-17%,40%
O=Nc1c(O)ccc2cc(S(=O)(=O)O)ccc12,2.8µM*,nt,nt,nt,9%
Cc1ccc(C)c2c3c([nH]c12)-c1nonc1CC3,-1%,-9%,-7%,?,24%
Cc1ccc(S(=O)(=O)N2CCOCC2)cc1NCC(=O)Nc1ccc(OC(F)(F)F)cc1,-13%,nt,nt,nt,17%
O=C(Nc1nccs1)c1ncc(Cl)c(Cl)c1Cl,-7%,-6%,45µM*,5%,28%
O=C(O)c1cnn(-c2nc(-c3cccc(F)c3)cs2)c1C(F)(F)F,-17%[11.4 µM],11%,50µM*,-38%,25%
Cc1cc2oc(C(=O)Nc3cccc(-c4nc5ccccc5o4)c3)c(C)c2cc1Cl,-4%,nt,-1%[59 µM],-27%,41%
CC(C(=O)NC1CCCCCC1)c1ccc([N+](=O)[O-])cc1 (stereo not drawn),-9%,6%,20%[0.501 µM],9%,17%
COC(=O)C1=C2SC(C)C(=O)N2C(N)=C(C#N)C1c1ccc(OC)c(OC)c1 (stereo not drawn),-29%,35µM*,?,-37%,9%
CN1CCN(C(=S)NC(=O)/C=C/c2cccc3ccccc23)CC1,?,1%,-4%,-1%,2%
COc1ccc(Cl)cc1NC(=S)Nc1ccccc1C,14µM*,-8%,nt,-3%,-2%
Cc1cccc(NC(=S)NNC(=O)c2nn(C)cc2Cl)c1,-29%,10%,35µM*,3%[57.1 µM],20%
COc1ccc(-c2n[nH]c(=S)n2Cc2ccccc2)cc1OC,10µM*,-11%,nt,-34%,?
Cc1ccccc1NC(=O)c1cccc(NC(=O)CCC(=O)O)c1,-10%[11.4 µM],14%,nt,-1%,9%
CSc1ccccc1C(=O)C1CCCN(C(=O)CCc2cccnc2)C1 (stereo not drawn),-9%,17%,-3%,-3%,45%
Cc1cccc(N2CCN(C(=O)CCS(=O)(=O)c3ccc(Br)cc3)CC2C)c1 (stereo not drawn),?,-9%,25µM*,32µM*,28µM*
CCCCn1c(-c2ccco2)n[nH]c1=S,3.2µM*,-69%,5µM*,-4%,?
O=S(=O)(CCOc1ccccc1)N1CCOCC1,4%,2%,79µM*,6%,16%
CCCC(c1nnnn1Cc1ccc(OC)cc1)N1CCN(c2ccccc2)CC1 (stereo not drawn),18%[11.4 µM],13%,-5%[12.7 µM],-33%,-25%
Brc1ccc(-n2cccc2/C=N/n2cnnc2)cc1,-29%,5%,-5%[59 µM],3%,0%
C[C@H]1c2cccc(O)c2C(=O)C2C(=O)C3(O)C(=O)C(C(N)=O)C(=O)[C@@H](N(C)C)[C@@H]3[C@@H](O)[C@@H]21 (stereo partly drawn),13µM*,nt,nt,nt,36%
CC1CCCN(C(=O)COC(=O)Cc2c[nH]c3ccccc23)C1 (stereo not drawn),-15%,nt,2%[12.7 µM],-6%,42%
CCCn1c(N)c(N(CCOC)C(=O)c2ccc(N3CCCC3=O)cc2)c(=O)[nH]c1=O,0%,nt,56µM*,5%,38%
SMILES,JMJD2A Tudor,Sfp PPTase inh,G9a block,BAZ2B block,HP1b chromo inh
Cc1cc2cc(CNC(=O)c3ccc4c(c3)OCO4)ccc2[nH]1,-34%,9%,50µM*,?,-8%
CCN(C(=O)CN1CCN(c2ccccc2)CC1)c1c(N)n(Cc2ccccc2)c(=O)[nH]c1=O,-26%,-1%,-4%[59 µM],10%,8%
CC(=O)C1=C(O)C(=O)N(Cc2ccco2)C1c1ccccc1F (stereo not drawn),-29%,-16%,-22%,-33%,13%
O=[N+]([O-])c1ccc(/C=C/C2=NN(c3ccccc3)C(c3ccco3)C2)o1 (stereo not drawn),3.2µM*,-7%,32µM*,32µM*,?
CCOC(=O)CSc1nnc(Cc2cc(=O)[nH]c(=O)[nH]2)n1-c1cccc(OC)c1,-15%,-27%,-26%[0.0925 µM],23%,35%
CCOc1ccc(-c2n[nH]c(=S)c3ccccc23)cc1,-15%,3%,-6%,-4%,58%
COc1ccccc1N1CCN(C(=O)c2ccc3[nH]c4c(c3c2)CC(C)CC4)CC1 (stereo not drawn),?,-2%,?,40µM*,?
CCOc1ccc(-n2c(=S)sc3c(=O)[nH]c(SCC(=O)NCc4ccco4)nc32)cc1,?,56µM*,40µM*,?,-2%
N/C(=N\OC(=O)Oc1ccccc1)c1ccc(Cl)cc1,4%,25%,?,-5%,48%
Brc1ccc(/C=N/Nc2ccc3ccccc3n2)cc1,-20%,?,12%[0.0925 µM],-7%,15%
CCOC(=O)N1CCN(S(=O)(=O)c2ccc(C(=O)NNc3nc4cc(C)cc(C)c4s3)cc2)CC1,?,-1%,50µM*,?,-12%
COc1ccc2cc(C(=O)C3CCCN(C(=O)c4cnn(C(C)C)c4)C3)ccc2c1 (stereo not drawn),18µM*,17%,2%,-22%,4%
CCNc1nc(NCC)nc(OCCOC(C)=O)n1,-15%,12%,27%[59 µM],36%,18%
O=C(N/N=C\c1cc([N+](=O)[O-])ccc1N1CCCC1)c1ccccn1,-5%,-7%,-9%,-16%,61%
COc1ccc(OCC(=O)NC(=O)c2ccccc2)c([N+](=O)[O-])c1,5%,nt,-35%[12.7 µM],-13%,49%
CC(C)n1cnc2c(NCc3ccccc3)cc(N[C@H](C)CO)cc21,56µM*,nt,nt,nt,?
Cc1ccc(-c2nc3cccnc3o2)cc1NC(=O)COc1ccc(C(C)(C)C)cc1,-28%,?,?,-24%,3%
COc1ccc(CNc2ncnc3c2[nH]c2ccccc23)cc1,?,-24%,50µM*,-22%,-9%
CN([C@@H](Cc1ccc(OS(=O)(=O)c2cccc3cnccc23)cc1)C(=O)N1CCN(c2ccccc2)CC1)S(=O)(=O)c1cccc2cnccc12,-23%,11%,4%[59 µM],-10%,49%
CSc1nc2sc3c(c2c(=O)n1C1CCCCC1)CCN(C)C3,-35%,6%,50µM*,-29%,46%
O=C(COc1ccc(Br)cc1)Nc1ccc2oc(=O)ccc2c1,-19%,-14%,-19%,-5%,14%
CCOC(=O)c1ccc(S(=O)(=O)N2CCN(C3CCCC3)CC2)cc1,-14%,18µM*,-10%,-19%,20%
CCCCc1nc(N2CCN(C(=O)c3ccco3)CC2)c(C#N)c2c1CCCC2,-13%,45µM*,-11%,?,12%
